Test results reported in ChEMBL document CHEMBL4513146, “CO-ADD screening of Karazin Kharkiv National University (Ukraine) compounds”.
The whole screen tested about 23,000 compounds, of which about 30 (0.1%) showed an effect of 50% or more. The list comes from a sample in which strong results are over-represented; it also holds similar structures and randomly drawn compounds. Potency and affinity values are given separately.

These compounds were tested on Pseudomonas aeruginosa. Details: Concentration 32 ug.mL-1;; ASSAY_TEST Inhibition of Bacterial Growth; detection method Absorption (OD600); MEDIA CAMHB; plate type 384well; NBS; CORNING #3640; time 18 hr.

SMILES | Inhibition [%]
COc1ccc(-c2cc3c4nn(CC(=O)Nc5ccc(F)cc5)c(=O)n4ccn3n2)cc1 | -1.39
O=C(CSc1nnc2c(=O)n(Cc3ccc(F)cc3)ccn12)NC1CCCC1 | 8.47
Cc1ccc(Oc2nccn3c(=O)n(CC(=O)Nc4ccc(Cl)cc4F)nc23)cc1 | 0.79
Cc1cccc(N(Cc2ccc(F)cc2)S(=O)(=O)c2cccn3c(C)nnc23)c1 | 11.57
COc1cccc(CSc2nnc3c(=O)n(-c4ccc(Br)cc4)ccn23)c1 | 16.71
Cc1ccccc1Oc1nccn2c(=O)n(CC(=O)Nc3ccc(Cl)c(Cl)c3)nc12 | 3.97
O=C(Cn1nc2c(Sc3ccccc3)nccn2c1=O)Nc1ccc(Br)cc1F | 11.79
COc1ccc(CNC(=O)CCc2nnc3c4cc(-c5ccc(Cl)cc5)nn4ccn23)cc1OC | 9.37
O=C(Cn1nc2c(Sc3ccccc3)nccn2c1=O)Nc1ccc2c(c1)OCCO2 | 17.83
